Experimental findings from PubChem BioAssay AID504621 (Broad Institute, 2011) are described below.

In all, about 310,000 compounds went through this assay and about 970 (0.31%) were called active. This is one part of a sample in which actives are shown more often than they occur. Unmarked numbers belong to inactive results.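 Rule for the calls: active = every replicate shows inhibition above about 80%, whatever the replicate mean (limit read from the data); inconclusive = mean inhibition reaches the set limit but some replicate falls short; inactive = the rest.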

A short description of the assay: growth inhibition of PfHsp90-expressing yeast, primary screen, antimalarial PfHsp90 inhibitor project, S. cerevisiae, BacTiter-Glo luminescence, single point, set 2 (AID 504621).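 Note: yeast relying on Plasmodium falciparum Hsp90 in place of its own; 0% = DMSO neutral controls and 100% = 20 µM radicicol positive controls.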 The note with it: BacTiter-Glo ATP, 48 h, at 9.4 µM, stronger effect = higher value, yeast lacking PDR1 and PDR3 efflux regulators.
Usually inhibition stands for the change of the read-out against control, counted positive when it falls. In the case of `Cc1cc(NC(=O)C(C)SCC(=O)Nc2cccc(S(=O)(=O)N3CCCCCC3)c2)no1` (stereo unspecified), the inhibition was -41.5%.
`COc1cccc(C=CC(=O)C=CC=Cc2ccccc2)c1`: the inhibition was 16.4%.
The figure for `Oc1ccccc1C1=NN(c2ccccc2)C(c2ccccc2)C1` (stereo unspecified) is 106% (active).
`CCOc1ccc(S(=O)(=O)N2CCN(C(=O)c3oc4ccccc4c3C)CC2)cc1`: the inhibition was -16.3%.
As for `CCNC(=O)N1CCCC(C(=O)c2ccc(-c3ccccc3)cc2)C1` (stereo unspecified), the inhibition was -1.67%.
For the compound `Cc1ccc(S(=O)(=O)c2cc3c(=O)n4cccc(C)c4nc3n(CCc3ccccc3)c2=N)cc1C`, the inhibition was 0.767%.
The figure for `O=C(Nc1ccc2ccccc2c1[N+](=O)[O-])c1ccccc1` is -14.2%; for `FC(F)(F)c1ccc(-c2cccc3c2C2CC3CCN2Cc2ccccc2)cc1` (stereo unspecified) it is 6.57%.
The same measure for `O=C(Nc1ccccc1)Oc1cccc2cccnc12`: 104% (active); for `O=C(Nc1cccnc1)c1ccc(Cl)c([N+](=O)[O-])c1`: 15.1%; for `CC(=NNC(=S)N1CCCCCC1)c1ccccn1`: 91.4% (active).
As for `C=CCNC(=S)N1CCN(CCN=Cc2c(C)[nH]n(-c3ccc([N+](=O)[O-])cc3)c2=O)CC1`, the inhibition is -11.1%.
The same measure for `Fc1ccccc1COc1cccc2cccnc12`: 5.74%; for `Cc1cc(-c2n[nH]c(=S)n2/N=C/C(Br)=C/c2ccccc2)n[nH]1`: 109% (active).
Consider `COc1cccc(/C=N/Nc2ncc(C(F)(F)F)cc2Cl)c1O`, for which the inhibition is 91.5% (active).
With `O=C(Cc1ccc(S(=O)(=O)N2CCOCC2)s1)Nc1ccc(Br)c(C(F)(F)F)c1`, the inhibition is 0.787%.
The same measure for `Cc1c[n+]([O-])ccc1[N+](=O)[O-]`: 4.7%; for `Cc1cccc(-c2oc3ccc(-c4ccc5c(c4)OCO5)cc3c2C#Cc2cncn2C)c1`: -2.66%; for `Cc1cc([N+](=O)[O-])ccc1NS(=O)(=O)c1ccccc1`: -35.7%.
Consider `COC[C@@H]1NS(=O)(=O)c2ccc(Br)cc2O[C@H]1c1ccccc1`, for which the inhibition is -9.7%.
As to `Cc1cccc(C)c1NC(=O)C(c1ccccc1)N1CC(=O)Nc2ccccc21` (stereo unspecified), the inhibition is -3.52%.
